697 NFkB inh: inhibitors of the PMA/ionomycin-induced NF-kB reporter in 697 B cells; hit rate 0.33% among 330,000; 697 B-cell NF-kB luciferase reporter, 16 h; AID 435022; inhibition, % at 4 µM; in the data active = inhibition above about 35%
Gli-Sufu antag: Gli-Sufu pathway antagonism | Sufu-KO-LIGHT fibroblasts, Gli luciferase reporter luminescence | inhibition, % at 5 µM | hit rate 0.74% among 340,000;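 active = inhibition above about 55%, limit read from the data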
Jurkat NFkB inh: lowers PMA/ionomycin-induced NF-kB signal in Jurkat cells; PMA/ionomycin-induced NF-kB luciferase reporter, luminescence; inhibition, % at 4 µM; hit rate 0.53% among 330,000; AID 435003; in the data active = inhibition above about 50%
aSyn 5UTR inh: 5' untranslated region of α-synuclein, MLPCN primary screen. hit rate 0.82% among 300,000. alpha-synuclein 5'UTR reporter, inhibitor activity. AID 1813. inhibition, % (tested at 7.5 µM); in the data active = inhibition above about 60%; inconclusive = no clear call, values can overlap the other calls;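 note: H4 neuroglioblastoma cells stably carrying SNCA 5'UTR luciferase fusion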
CSC inhib: cancer stem cell inhibition; cancer stem cell-like cells viability, luminescence; AID 2717; inhibition, % at 7.5 µM; hit rate 1.1% among 300,000; in the data active = inhibition above about 75%; inconclusive = no clear call, values can overlap the other calls; tested in HMLE shEcad cells
Mdm2 MdmX PPI: inhibitors of human Mdm2/MdmX interaction; O15151+Q00987; SaOS-2 split-luciferase Mdm2/MdmX complementation, luminescence; inhibition, % at 8 µM; hit rate 3% among 330,000;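 active = inhibition of at least 50% at 8 µM in the primary screen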
Target sequence (O15151 whole entry, looked up): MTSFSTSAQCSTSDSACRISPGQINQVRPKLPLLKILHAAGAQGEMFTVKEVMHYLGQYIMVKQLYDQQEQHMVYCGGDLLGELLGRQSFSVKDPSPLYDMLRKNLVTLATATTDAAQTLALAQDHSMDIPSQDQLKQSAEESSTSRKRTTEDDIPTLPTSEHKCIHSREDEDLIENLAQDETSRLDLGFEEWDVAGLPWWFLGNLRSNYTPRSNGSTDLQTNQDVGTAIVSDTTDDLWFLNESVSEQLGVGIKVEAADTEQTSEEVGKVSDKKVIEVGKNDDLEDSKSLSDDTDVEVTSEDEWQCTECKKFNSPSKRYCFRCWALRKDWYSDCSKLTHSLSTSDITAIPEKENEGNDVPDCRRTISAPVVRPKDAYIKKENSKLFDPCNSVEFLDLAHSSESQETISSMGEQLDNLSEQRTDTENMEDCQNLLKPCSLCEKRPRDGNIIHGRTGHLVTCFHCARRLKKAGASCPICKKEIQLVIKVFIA
Target sequence (Q00987 whole entry, looked up): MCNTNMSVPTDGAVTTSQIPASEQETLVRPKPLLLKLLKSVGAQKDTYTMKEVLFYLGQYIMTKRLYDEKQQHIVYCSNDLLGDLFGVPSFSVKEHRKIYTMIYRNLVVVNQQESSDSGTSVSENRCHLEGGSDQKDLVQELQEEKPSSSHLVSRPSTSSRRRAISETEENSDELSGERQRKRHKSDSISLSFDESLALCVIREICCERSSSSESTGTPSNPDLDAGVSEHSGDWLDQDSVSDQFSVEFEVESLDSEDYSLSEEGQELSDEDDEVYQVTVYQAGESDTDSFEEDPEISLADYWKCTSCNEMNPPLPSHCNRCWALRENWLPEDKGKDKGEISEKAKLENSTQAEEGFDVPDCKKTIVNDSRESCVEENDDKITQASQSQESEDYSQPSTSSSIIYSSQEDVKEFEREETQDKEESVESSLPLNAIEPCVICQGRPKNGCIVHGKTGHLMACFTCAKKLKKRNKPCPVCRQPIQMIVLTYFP
Mdm2 MdmX conf: confirmation of human Mdm2/MdmX interaction inhibitors | shares compounds with Mdm2 MdmX PPI | Mdm2-MdmX binding, luminescent assay | inhibition, % at 8 µM | hit rate 55% among 10,000; in the data active = inhibition above about 40%
Full FLuc ctr: counter-screen for Mdm2/MdmX inhibitors: full-length luciferase; shares compounds with Mdm2 MdmX PPI; SaOS-2 full-length luciferase counterscreen, luminescence; inhibition, % at 8 µM; hit rate 77% among 6,200;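 active = mean inhibition at 8 µM reaching about 37%, which flags the compound as non-specific, limit read from the data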;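 note: p53-null SaOS-2 cells with luciferase driven by a doxycycline-inducible promoter; compound on cells about two nights before reading with doxycycline added after day one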
A number is an active result; n = inactive; u = inconclusive; x = no result shown; + = active, no number. Shown are actives, neighbours in structure and some others; about 4.5% of the full set was active somewhere.

SMILES | 697 NFkB inh | Gli-Sufu antag | Jurkat NFkB inh | aSyn 5UTR inh | CSC inhib | Mdm2 MdmX PPI | Mdm2 MdmX conf | others
Cn1c(=O)c2c(SCc3ccccn3)nc(CC(C)(C)C)nc2n(C)c1=O | n | n | n | n | n | n | x
CCOC(=O)c1sc(NC(=O)CSc2nc(-c3ccco3)cc(C(F)(F)F)n2)c(C(=O)OC)c1C | n | n | n | n | n | 73 | n | Full FLuc ctr=n
O=[N+]([O-])c1cccc2c(N3CCCC3)ccnc12 | n | n | n | n | n | 52 | n
O=CC1=C(c2ccccc2)Oc2ccccc2O1 | n | n | n | n | n | 57 | n
N#C/C(=C(/O)c1ccc([N+](=O)[O-])o1)c1nc2ccccc2[nH]1 | n | n | n | n | n | n | x
C[C@H](NC(=O)c1[nH]cnc1C(=O)Nc1ccc(Cl)cc1)C(=O)OC(C)(C)C | n | n | n | n | n | 50 | n
COc1ccc(Br)cc1[C@H]1[C@H]2C=CC[C@@H](C)[C@@H]2C(=O)N1Cc1ccccc1 | n | n | n | n | x | 58 | n
CCCCNC(=O)C(C)N(CCN(C)C)C(=O)CCCN1C(=O)NC(c2ccc([N+](=O)[O-])cc2)C(C(=O)OCc2ccccc2)=C1C (stereo not drawn) | n | n | x | x | x | 68.4 | n
Cc1ccc(S(=O)(=O)N(C)C)cc1NC(=O)C1CCCCC1 | n | n | n | n | n | n | x
CC1(C)CC(=O)C2=C(C1)N(c1cccc(Cl)c1)C(=O)NC2(C(F)(F)F)C(F)(F)F | n | n | n | n | n | n | x
Nc1nc(SCC(=O)NCCC(c2ccccc2)c2ccccc2)n[nH]1 | n | n | n | n | n | n | x
COc1ccc(NC(=O)CCc2nc3ccccc3c(=O)[nH]2)cc1S(=O)(=O)N1CCCCC1 | n | n | n | x | n | n | x
COc1ccc(C(=O)Nc2nc(-c3ccccc3)c(C(C)=O)s2)c(OC)c1 | n | n | n | n | n | 57.9 | n | Full FLuc ctr=113.0
Cn1c(=O)c2c([nH]c(OCc3ccc(Cl)cc3Cl)[n+]2Cc2ccc(F)cc2)n(C)c1=O | n | n | n | n | n | 57 | n
CCC(C)NCC(=O)Nc1ccc(-c2nc3cc(NC(=O)CNC(C)CC)ccc3o2)cc1 (stereo not drawn) | n | n | n | x | n | 100 | 42 | Full FLuc ctr=n
Cc1nnc(SC(C)C(=O)Nc2ccc3ccccc3c2)n1C (stereo not drawn) | n | n | n | x | n | n | x
C/C(=N\Nc1cc(C)nc(-c2ccccc2)n1)c1cccc([N+](=O)[O-])c1 | n | n | n | n | n | n | x
CCOC(=O)C1=C(COC(=O)/C=C/c2ccc(SC)cc2)NC(=O)NC1C (stereo not drawn) | n | n | n | n | n | n | x
Cc1[nH]c2ccccc2c1C(C#N)(C#N)C1C(=O)c2ccccc2C1=O | n | n | n | n | n | 61 | 43 | Full FLuc ctr=n
CCCCN(C(=O)c1ccc(C)o1)c1c(N)n(CC(C)C)c(=O)[nH]c1=O | n | n | n | x | n | n | x
Cc1cccc(C(=O)N[C@H](C(=O)Nc2cc(S(=O)(=O)N3CCCCC3)ccc2C)C(C)C)c1 | n | n | n | n | n | n | x
COc1ccc(NC(=O)Nc2ccccc2OC)cc1 | n | n | n | n | n | n | x
CC(C)C[C@H](NC(=O)c1[nH]cnc1C(=O)N[C@@H](C)C(=O)OC(C)(C)C)C(=O)OC(C)(C)C | n | n | n | n | n | 63 | n
CC1(C)Cc2c(c(N3CCOCC3)nc3sc(C(=O)Nc4ccc(Cl)cc4)c(N)c23)CO1 | n | n | n | n | x | n | x
CCN1CCN(Cc2ccc(NC(=O)c3ccc(C)c(NC(=O)c4cccc(-c5cn[nH]c(=O)c5)c4)c3)cc2C(F)(F)F)CC1 | n | n | n | n | n | 83.8 | 46.3 | Full FLuc ctr=n
SMILES | 697 NFkB inh | Gli-Sufu antag | Jurkat NFkB inh | aSyn 5UTR inh | CSC inhib | Mdm2 MdmX PPI | Mdm2 MdmX conf | others
COC(=O)CSc1nc2cc(C)cc(C)c2cc1C#N | n | n | n | n | n | n | x
Cc1ccc(-c2nn(-c3cc(N4CCNCC4)ccc3[N+](=O)[O-])c(=O)c3ccccc23)cc1 | n | n | n | n | n | 100 | n
COc1ccc(/C=C/C(=O)NCC(=O)N/N=C(/CCC(=O)O)c2ccccc2)cc1 | n | n | n | n | n | n | x
Cc1cccc(N2C(=O)CC(N(C(=O)c3ccco3)c3cccc(C)c3)C2=O)c1 (stereo not drawn) | n | n | n | n | n | n | x
COc1ccccc1Nc1nc(NCCO)nc(N)c1[N+](=O)[O-] | n | n | n | u | n | 62.1 | n
Cc1nc(N)sc1C(=O)N/N=C/c1ccccc1[N+](=O)[O-] | n | x | n | n | n | n | x
O=C(N/N=C/c1cc(Br)cc([N+](=O)[O-])c1O)c1ccc(NC(=O)c2ccc(F)cc2)cc1 | n | n | n | n | n | 56 | n | Full FLuc ctr=60
COCCn1c(N/N=C(C)/C=C/c2ccccc2)nc2c1c(=O)[nH]c(=O)n2C | x | x | x | n | n | x | x
Cc1ccc(S(=O)(=O)CCC(=O)NCc2ccccc2F)cc1 | n | n | n | n | n | n | x
CCOC(=O)c1[nH]ncc1CN1CCN(Cc2ccccc2)C(CCO)C1 (stereo not drawn) | n | n | n | n | n | n | x
O=C(Nc1ccc(Cl)c([N+](=O)[O-])c1)c1ccc(NCCCN2CCOCC2)c([N+](=O)[O-])c1 | n | n | n | n | x | 97 | n
CN1CCN(c2ncnc3c2cnn3-c2ccc(Cl)cc2)CC1 | n | n | n | n | n | 51 | 60 | Full FLuc ctr=+
C/C=C(\C)C(=O)OC1CC(C)(C)C[C@H]2C3=CC[C@@H]4[C@@]5(C)CCC(O[C@@H]6O[C@@H](C(=O)O)[C@@H](O)C(O[C@@H]7OC[C@H](O)[C@@H](O)[C@@H]7O[C@@H]7OC(CO)C(O)[C@@H](O)[C@@H]7O)C6O[C@@H]6OC(CO)C(O)C(O)C6O)[C@@](C)(CO)[C@@H]5CC[C@]4(C)[C@]3(C)CC(O)[C@@]12CO (stereo partly drawn) | n | n | n | x | x | 54.7 | n | Full FLuc ctr=48.4
Cc1cc(S(=O)(=O)NCCCN2CCOCC2)c(C)cc1Cl | n | n | n | n | n | n | x
CSc1cccc(NS(=O)(=O)c2cc(Br)cnc2N)c1 | n | n | n | n | n | n | x
Cc1ccc(-c2cc(C(=O)N/N=C/c3c[nH]c4ccccc34)n[nH]2)o1 | n | n | n | n | n | n | x
CCOC(=O)C1=C(C)N=c2s/c(=C3/C(=O)Nc4ccccc43)c(=O)n2C1c1ccc(C)cc1 (stereo not drawn) | n | n | n | n | n | 70 | n
COc1ccc(-c2csc3nc(-c4ccc(C)cc4)oc(=O)c23)cc1OC | n | n | n | n | n | 92 | n
Cc1ccc(NC(=O)c2ccc(NCCCN3CCOCC3)c([N+](=O)[O-])c2)cc1Cl | n | n | n | n | n | 56 | n | Full FLuc ctr=69
Cc1ccc(Cc2nnc3n(-c4ccccc4)nc(C(=O)c4ccccc4)n3c2=O)cc1 | n | n | n | n | n | 53.0 | 57.9 | Full FLuc ctr=53.4
Cc1cc(C(=O)COC(=O)c2cccnc2Cl)c(C)n1CC1CCCO1 (stereo not drawn) | n | n | n | n | n | 79 | 82 | Full FLuc ctr=97
Cc1ccc2[nH]c3c(=O)n(CC(=O)NCCCN4CCN(c5ccc(F)cc5)CC4)ncc3c2c1 | n | n | n | n | n | 69 | n
O=C1[C@H]2[C@@H](/C=C/c3ccccc3)N3C(=O)CN(Cc4ccccn4)C(=O)[C@@]3(Cc3ccccc3)[C@H]2C(=O)N1c1ccccc1 | n | n | n | n | n | n | x
N#Cc1c(Cl)nsc1NC(=O)c1ccccc1 | n | n | n | n | n | 76 | 52 | Full FLuc ctr=71
O=C(Cc1n[nH]c(=O)c2ccccc12)OCC(=O)c1ccc2c(c1)OCCO2 | n | n | n | 80 | n | 55 | 68 | Full FLuc ctr=94
CC1CN(C(=O)CN(C)S(=O)(=O)c2ccc3ccccc3c2)CC(C)O1 (stereo not drawn) | n | n | n | n | n | n | x
CCOC(=O)c1c(NC(=O)COc2cccc3c2CCN(CC)C3=O)sc2c1CCC2 | n | n | n | n | n | 60 | n
